High-throughput results from PubChem BioAssay.
Compounds with a hit are over-represented: about 2.5% of the library has one in this group of screens.
Cruzain inh noDet – inhibitors of Trypanosoma cruzi cruzain without detergent; actives 2.3% (n = 200,000); AID 1476; P25779; purified cruzain, Z-FR-AMC fluorescence, no detergent; Potency, µM, usual class: inhibitors; further: nearly all actives have a fitted effect of over 40% in size
Target sequence (P25779 123-467 limits assumed): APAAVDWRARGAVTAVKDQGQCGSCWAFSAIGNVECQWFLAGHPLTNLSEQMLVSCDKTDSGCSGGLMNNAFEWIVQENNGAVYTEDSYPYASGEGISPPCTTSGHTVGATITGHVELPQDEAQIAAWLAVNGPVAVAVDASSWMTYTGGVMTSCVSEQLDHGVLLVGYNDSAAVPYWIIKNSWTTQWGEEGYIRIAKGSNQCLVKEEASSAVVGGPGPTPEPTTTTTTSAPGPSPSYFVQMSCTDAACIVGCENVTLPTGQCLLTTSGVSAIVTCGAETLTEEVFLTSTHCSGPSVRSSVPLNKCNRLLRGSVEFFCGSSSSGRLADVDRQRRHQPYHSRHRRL
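Detergent-free condition (0.00005% Triton X-100) in acetate buffer pH 5.5 with DTT. 1.5 nM enzyme and compound were pre-mixed 15 min, then 2 uM Z-FR-AMC substrate added; reaction progress from fluorescence change between first and third reads (60 s).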
Cruzain inh Det – cruzain (T. cruzi) inhibition with detergent | P25779 | purified cruzain, Z-FR-AMC fluorescence, 0.01% Triton | Potency, µM, hits mostly inhibitors | actives 0.43% (n = 200,000); further: nearly all actives have a fitted effect of over 40% in size
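Detergent-containing run (0.01% Triton X-100) in acetate buffer pH 5.5 with 5 mM DTT: enzyme at 1.5 nM final, 15 min compound preincubation at room temperature, then 2 uM Z-FR-AMC substrate. Activity taken as 60 s fluorescence increase at 360/450 nm.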
Papain inh – counter-screen for cruzain inhibitors: papain inhibition. actives 41% (n = 410). shares compounds with Cruzain inh Det. AID 2161. purified papain, Z-FR-AMC fluorescence cleavage. Potency, µM, actives largely listed as inhibitors; further: nearly all actives have a fitted effect of over 35% in size
Target sequence (P00784 whole entry, looked up): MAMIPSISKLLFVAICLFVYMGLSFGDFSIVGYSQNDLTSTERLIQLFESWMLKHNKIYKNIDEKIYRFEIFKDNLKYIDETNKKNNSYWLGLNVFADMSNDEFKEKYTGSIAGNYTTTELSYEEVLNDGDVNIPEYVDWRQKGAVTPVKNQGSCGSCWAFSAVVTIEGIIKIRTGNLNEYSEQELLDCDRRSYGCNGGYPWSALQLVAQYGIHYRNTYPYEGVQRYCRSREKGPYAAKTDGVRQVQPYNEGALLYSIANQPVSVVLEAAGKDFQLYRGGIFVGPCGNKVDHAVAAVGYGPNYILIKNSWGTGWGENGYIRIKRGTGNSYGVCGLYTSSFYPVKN
Hits are given with their value; - = inactive; ? = inconclusive; . = no result shown. The call rests on the fitted dose curve; in most records, active means well fitted curve in the direction sought with a large enough effect; inconclusive means small, poorly fitted or top-dose-only effect, or another doubt; inactive means no such curve, though single readings can be large; an effect the other way counts as inactive or inconclusive.

SMILES	Cruzain inh noDet	Cruzain inh Det	Papain inh
COc1ccc2[nH]c(=O)c(CN(Cc3nnnn3Cc3ccco3)C3CCCCC3)cc2c1	7.9µM	7.1µM	-
Cc1ccc2[nH]c(=O)c(CN(Cc3ccccc3)Cc3nnnn3Cc3ccco3)cc2c1	.	.	-
Cc1nn(-c2ccccc2)c(Cl)c1/C=N/Nc1ccc(Cl)c(C(=O)O)c1	-	-	.
O=C(CCn1c(=O)oc2ccccc21)Nc1nc2ccccc2s1	-	-	.
Cn1c(=O)c2c(-c3ccccc3)n(-n3cnnc3)cc2n(C)c1=O	6.3µM	8.9µM	13µM
CCCCNC(=O)c1ccc2nc(-c3cccs3)c(-c3cccs3)nc2c1	.	.	-
COc1cccc(CNC(=O)C(=O)Nc2c3c(nn2-c2ccccc2)CSC3)c1	?	-	.
CCc1ccc2[nH]c(=O)c(CN(Cc3ccco3)Cc3nnnn3Cc3ccco3)cc2c1	.	.	-
CCC(=O)NCCc1nc2ccccc2[nH]1	-	-	.
O=C(Cn1ccc2cc(S(=O)(=O)N3CCCCCC3)ccc21)NCc1cccc(Cl)c1	-	-	.
Cc1cc2cc3c(C)cc(=O)oc3c(C)c2o1	-	-	.
O=C(Nc1c(C(=O)N2CCN(c3ccccc3)CC2)oc2ccccc12)c1ccccc1F	-	-	.
CCc1nnc(SCC(=O)N(C)c2ccccc2)c2cc3sccc3n12	-	-	.
Cc1ccccc1OCCCn1c(CCNC(=O)C2CCCCC2)nc2ccccc21	-	3.2µM	-
O=C(Nc1cccc(C(F)(F)F)c1)c1cc(S(=O)(=O)N2CCCCC2)ccc1N1CCOCC1	?	-	.
Cc1ccc2nc(NC(=O)c3ccc(S(=O)(=O)N4CCC(C)CC4)cc3)sc2c1	-	-	.
CCC(C)c1ccccc1OCCn1c(CCNC(=O)C2CCCCC2)nc2ccccc21 (stereo unspecified)	.	.	-
COc1ccc(CCNC(=O)c2cc3c(=O)n4cccc(C)c4nc3n(Cc3ccncc3)c2=N)cc1	-	-	.
CCC(C)c1ccccc1NC(=O)COC(=O)c1ccc(N2CCCC2)c([N+](=O)[O-])c1 (stereo unspecified)	-	-	.
CC(C)Cn1c(=O)c2sccc2n2c(CCCC(=O)Nc3ccc(Cl)cc3)nnc12	-	-	.
CCc1ccccc1NC(=O)CSc1nnc([C@@H](N)Cc2c[nH]c3ccccc23)o1	10µM	10µM	-
CCOCCCNC(=O)C(c1ccccc1)N(Cc1cccs1)C(=O)c1ccc(NC(C)=O)cc1 (stereo unspecified)	?	-	.
Cn1c(=O)c2c(-c3ccccc3)n(CCCO)cc2n(C)c1=O	-	-	.
Cn1nnnc1SCCCNCc1ccccc1OCc1ccc(Cl)cc1	-	-	.
COc1ccc(C(CC(=O)Nc2ccc(OC)c(OC)c2)N2Cc3ccccc3C2=O)cc1 (stereo unspecified)	-	-	.
SMILES	Cruzain inh noDet	Cruzain inh Det	Papain inh
CC(C)=CCSc1nnc([C@@H](N)Cc2c[nH]c3ccccc23)o1	-	-	.
CC(=O)n1cc(/C=C2/N=C(c3ccccc3)OC2=O)c2ccccc21	20µM	4.5µM	1.6µM
COc1cccc(CNC(=O)c2ccc3c(c2)c(C)c(C)n3Cc2ccccc2)c1	?	-	.
CCN1CCN(CCCNC(=O)c2cc3c(s2)-c2ccccc2OC3)CC1	?	28µM	10µM
Cc1ccc(CN(Cc2cc3cc4c(cc3[nH]c2=O)OCCO4)Cc2nnnn2Cc2ccco2)cc1	-	20µM	-
O=C(CNC(=O)C1CCCCC1)OC(C(=O)c1ccccc1)c1ccccc1 (stereo unspecified)	.	.	-
O=C1CS(=O)(=O)C2(C(=O)N(Cc3ccccc3)c3ccccc32)N1c1ccccc1 (stereo unspecified)	?	-	.
CCC1CN(C(=O)N2CCC(C(=O)NCc3ccc(N(C)C)cc3)CC2)c2ccccc2O1 (stereo unspecified)	-	-	.
CC(C)COC(=O)c1nnsc1NC(=O)Nc1ccccc1	16µM	-	-
Cc1cccn2c(=O)cc(CSc3nnc(NC(=O)COc4ccccc4)s3)nc12	-	-	.
Nc1c(S(=O)(=O)c2ccccc2)c2nc3ccccc3nc2n1/N=C/c1cccc(O)c1	-	-	.
Cc1cc(=O)n(CC(=O)N2CCCCC2)c2c1c(C)nn2C	-	-	.
CC1(C)Cn2c(nnc2-c2ccccc2)S1	-	-	.
O=C1O/C(=C\c2ccccc2)c2ccccc21	-	-	.
Cc1ccccc1C1CC(=O)Oc2ccc(O)cc21 (stereo unspecified)	-	-	.
Clc1ccccc1C(Nc1cnccn1)Nc1cnccn1	-	-	.
CN(C)S(=O)(=O)c1ccc2c(c1)N(CC(=O)N1CCN(c3ccccc3F)CC1)CCS2	-	-	.
Cc1ccsc1/C=C1/SC(N2CCOCC2)=NC1=O	-	-	.
COC(=O)CN1C(=O)CSc2ccc(S(=O)(=O)Nc3cccc(C)c3)cc21	-	-	.
COc1ccccc1OCCCn1c(CCNC(=O)C2CCCCC2)nc2ccccc21	.	.	28µM
COc1cccc(/C=N/NC(N)=S)c1OCc1ccccc1Cl	?	-	.
O=c1cc(-c2cccc(Br)c2)nc(-c2ccccc2F)o1	10µM	8.9µM	-
CCn1c(-c2cc(-c3cccc(OC)c3)nc3ccccc23)n[nH]c1=S	-	-	.
O=c1cc(-c2ccccc2F)nc(-c2ccccc2F)o1	7.9µM	4.5µM	-
CCOc1ccc(-c2cc3nc(C4CCN(C(=O)OC(C)(C)C)CC4)c(C(=O)O)cn3n2)cc1	?	-	32µM
SMILES	Cruzain inh noDet	Cruzain inh Det	Papain inh
O=C1/C(=C/c2ccco2)CCc2ccccc21	2µM	2.2µM	28µM
O=C(NCCCc1nc2ccccc2n1CCOc1ccccc1)C1CCCCC1	.	.	-
O=C(O)[C@@H]1[C@@H](C(=O)O)[C@@]23CCCC2=C2CC[C@@]3(C(=O)O)[C@@]3(C(=O)O)C[C@@]213	-	-	.
COc1ccc(CNC(=O)COC(=O)c2cc(-c3ccc(Cl)s3)nc3ccccc23)cc1	-	-	.
C=Cn1ccnc1P(=S)(c1ccc2c(c1)c1ccccc1n2CC)c1nccn1C=C	?	-	-
COc1ccc2c(CNCCc3ccc(SC)cc3)c(C(=O)O)n(Cc3ccc(F)cc3)c2c1	?	-	.
COC(=O)CSc1nc(N)c(C#N)c(-c2ccco2)c1C#N	-	-	.
CN1CCN(c2ncc3ncc(=O)n(-c4ccccc4)c3n2)CC1	20µM	?	14µM
COc1ccc(-c2cc(-c3ccccc3)nc(SCC(=O)Nc3ccccc3F)c2C#N)cc1	-	-	.
CC(C)(C)C(=O)Nc1ccc2nc(SCCOc3ccccc3Cl)sc2c1	-	-	.
Cc1ccccc1NC(=O)C(=O)NCC(c1ccc2c(c1)OCO2)N1CCN(c2ccccc2)CC1 (stereo unspecified)	-	-	.
COc1cc(-c2cc(OC)c3c(C)oc(C)c3c(=O)c2)ccc1OC(=O)c1ccccc1C	-	-	.
CCn1c(CCNC(=O)c2ccc(OC)c(OC)c2)nc2ccccc21	-	-	.
CCOC(=O)N/N=C/c1c(C)nn(-c2ccccc2Cl)c1Cl	-	-	.
O=C(CCN1CCOCC1)c1ccc2c(c1)OCCO2	-	-	.
Cc1ccc(S(=O)(=O)N[C@@H](CCCCN)C(=O)CCl)cc1	1µM	0.79µM	4µM
Cc1ccc2[nH]c(=O)c(CN(Cc3ccco3)Cc3nnnn3Cc3ccco3)cc2c1	.	.	-
O=C(NCCCc1nc2ccccc2n1CCCCOc1ccccc1)C1CCCCC1	.	.	-
Cc1cc(NC(=O)Cc2cccs2)no1	-	-	-
Cc1[nH]c2c(Cl)cccc2c1CCN	-	-	.
OCCCNC(=S)Nc1ccc2nc(-c3ccccn3)c(-c3ccccn3)nc2c1	-	-	.
